# Measurements: PubChem BioAssay (NCATS)
# Results filed as inconclusive are left out. Activity calls are given as the source filed them. Calls follow the shape of the dose curve; as a rule, active = well fitted inhibition curve with a large enough effect; inconclusive = small, poorly fitted or top-dose-only effect; inactive = flat fitted curve, though single readings scatter.
# Assays:
# Assay in all cases: Cytotoxic Profiling of Annotated Libraries Using Quantitative High-Throughput Screening (AID 1296008); also: nearly all actives have a fitted effect of over 60% in size
# Conditions in all cases: Five cell lines viability, CellTiter-Glo ATP luminescence, 48-72 h; max response: hits give low values
# CRL-7250 = normal cell line; tested on: CRL-7250
# In short: (§1)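 Compounds were pin-transferred onto cells and incubated 48 or 72 hr at 37 degree Celsius, 95% humidity. CellTiter-Glo was added, plates sat 10 min at room temperature, then ATP-coupled luminescence was imaged as the viability read-out.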
# HEK293 = tested on: HEK293
# In short: as §1
# HaCat = tested on: HaCat
# In short: as §1
# KB-3-1 = tested on: KB-3-1
# In short: as §1
# % is scaled to controls: 0 for no effect and ±100 for the full control effect; potency is read from the fitted curve at half-maximal effect.
compound,measurement,setting,value
CC(C)(C)Nc1nc2cc(Cl)c(Cl)cc2nc1S(C)(=O)=O,Potency,CRL-7250,16400 nM (active)
same,Potency,HEK293,4110 nM (active)
same,Potency,HaCat,5800 nM (active)
same,Potency,KB-3-1,13000 nM (active)
C/C=C/C(O)C1OC(=O)CC1Nc1ccc(C(=O)O)cc1 (stereo unspecified),max response,CRL-7250,4.31% (inactive)
same,max response,HEK293,4.45% (inactive)
same,max response,HaCat,-8.27% (inactive)
same,max response,KB-3-1,8.51% (inactive)
N#Cc1ccc2[nH]cc(CCCCN3CCN(c4ccc5oc(C(N)=O)cc5c4)CC3)c2c1,max response,CRL-7250,-7.54% (inactive)
same,Potency,HEK293,8200 nM (active)
same,max response,HaCat,-11.5% (inactive)
same,max response,KB-3-1,-15.8% (inactive)
CC(=O)O[C@@](C)(C(=O)/C=C/C(C)(C)O)[C@H]1[C@H](O)C[C@@]2(C)[C@@H]3CC=C4[C@@H](C=C(O)C(=O)C4(C)C)[C@]3(C)C(=O)C[C@]12C,Potency,CRL-7250,2820 nM (active)
same,Potency,HEK293,5630 nM (active)
same,Potency,HaCat,1420 nM (active)
same,Potency,KB-3-1,1000 nM (active)
CC(C)c1c2cc(-c3ccnc(NC4CCC(NC5CCOCC5)CC4)n3)ccc2nn1C (stereo unspecified),Potency,CRL-7250,580 nM (active)
same,Potency,HEK293,130 nM (active)
same,Potency,HaCat,1640 nM (active)
same,Potency,KB-3-1,231 nM (active)
COc1cccc2cc3c(c(O[C@@H]4O[C@H](CO[C@@H]5O[C@H](CO)[C@@H](O)[C@H](O)[C@H]5O)[C@@H](O)[C@H](O)[C@H]4O)c12)C(C)OC3=O (stereo partly specified),max response,CRL-7250,-0.694% (inactive)
same,max response,HEK293,2.15% (inactive)
same,max response,HaCat,-3.49% (inactive)
same,max response,KB-3-1,9.17% (inactive)
O=C(NCc1ccc(F)cc1)C(=O)c1c[nH]c2ccccc12,outcome,CRL-7250,inactive
same,max response,HEK293,-9.93% (inactive)
same,max response,HaCat,-19.7% (inactive)
same,max response,KB-3-1,-9.55% (inactive)
CC1CC(=O)C2=C(CCC3(O)C(O)c4c(O)cccc4C(=O)C23O)C1 (stereo unspecified),max response,CRL-7250,-7.17% (inactive)
same,max response,HEK293,-13.5% (inactive)
same,max response,HaCat,-7.44% (inactive)
same,max response,KB-3-1,6.8% (inactive)
Cc1cc(C(N)=O)ccc1-n1c(CCC(=O)O)ccc1-c1ccc(-n2ccnc2)cc1,max response,CRL-7250,1.88% (inactive)
same,max response,HEK293,-3.97% (inactive)
same,max response,HaCat,-1.63% (inactive)
same,max response,KB-3-1,7.2% (inactive)
CCOC(=O)C(CCc1ccccc1)NC(C)C(=O)N1C(=O)N(C)CC1C(=O)O (stereo unspecified),max response,CRL-7250,3.58% (inactive)
same,max response,HEK293,-4.81% (inactive)
same,max response,HaCat,-19.4% (inactive)
same,outcome,KB-3-1,inactive
Cc1cc(C)cc(C(=O)NOCCCCCC(=O)NO)c1,Potency,CRL-7250,8200 nM (active)
same,Potency,HEK293,1640 nM (active)
same,Potency,HaCat,1840 nM (active)
same,Potency,KB-3-1,2060 nM (active)
CC(=O)O[C@H]1[C@H](O[C@H]2[C@@H]3C=CO[C@@H](O[C@@H]4O[C@H](CO)[C@@H](O)[C@H](O)[C@H]4O)[C@@H]3[C@@]3(CO)O[C@@H]23)O[C@@H](C)[C@H](OC(=O)/C=C/c2ccccc2)[C@H]1OC(=O)/C=C/c1ccccc1,max response,CRL-7250,-1.73% (inactive)
same,max response,HEK293,-0.402% (inactive)
same,max response,HaCat,-13% (inactive)
same,outcome,KB-3-1,inactive
C=C[C@@H]1[C@H](O[C@@H]2O[C@H](CO)[C@@H](O)[C@H](O)[C@H]2O)OC=C(C(=O)O)[C@H]1CCOC(=O)/C=C/c1ccc(O)c(O)c1,max response,CRL-7250,1.95% (inactive)
same,max response,HEK293,4.3% (inactive)
same,max response,HaCat,-20.8% (inactive)
same,outcome,KB-3-1,inactive
C=C[C@]1(C)C[C@H](O)[C@@H]2[C@H](OC(=O)[C@@H]2C)C1/C(C)=C/O[C@@H]1O[C@H](CO)[C@@H](O)[C@H](O)[C@H]1O (stereo partly specified),max response,CRL-7250,-0.594% (inactive)
same,max response,HEK293,-0.606% (inactive)
same,max response,HaCat,-9.44% (inactive)
same,max response,KB-3-1,0.273% (inactive)
Nc1ncnc2c1nc(N)n2[C@@H]1O[C@H](CO)[C@@H](O)[C@H]1O,Potency,CRL-7250,2590 nM (active)
same,Potency,HEK293,1640 nM (active)
same,Potency,HaCat,580 nM (active)
same,Potency,KB-3-1,4610 nM (active)
COc1cc2c(c(OC)c1CC=C(C)C)C[C@H](c1ccc(O)cc1O)CO2,max response,CRL-7250,-5.34% (inactive)
same,max response,HEK293,0.883% (inactive)
same,outcome,HaCat,inactive
same,outcome,KB-3-1,inactive
CC[C@H](C)[C@H](NC(=O)[C@H]([C@@H](C)CC)N(C)C(C)=O)C(=O)N[C@H](C(=O)N[C@@H](CC(C)C)C(=O)[C@@]1(C)CO1)[C@@H](C)O,Potency,CRL-7250,29.1 nM (active)
same,Potency,HEK293,9.2 nM (active)
same,Potency,HaCat,36.6 nM (active)
same,Potency,KB-3-1,32.6 nM (active)
[N-]=[N+]=N[C@]1(CO)O[C@@H](n2ccc(=O)[nH]c2=O)[C@@H](O)[C@@H]1O,max response,CRL-7250,0.828% (inactive)
same,max response,HEK293,-4.49% (inactive)
same,max response,HaCat,4.64% (inactive)
same,outcome,KB-3-1,inactive
COc1c2c(c(C)c3c1C(=O)OC3)OC1(C)CC(O)C34OC(OC)(OC3(C)C)C(O)CC4(C)C1C2 (stereo unspecified),outcome,CRL-7250,inactive
same,max response,HEK293,-9.65% (inactive)
same,max response,HaCat,-21.2% (inactive)
same,outcome,KB-3-1,inactive
